Activity calls are given as the source filed them. A call without a number means that no potency is given here. Calls come from the whole dose curve; as a rule, active = well fitted activation curve with a large enough effect; inconclusive = small, poorly fitted or top-dose-only effect; inactive = flat fitted curve, though single readings scatter.

The nature of this experiment: Confirmation and Secondary Assay for Modulators of Hemoglobin Beta Chain Splicing at IVS2 705 locus (AID 930).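 Note: GFP fluorescence per well restored by corrected splicing of the IVS2-705 intron in EGFP.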 The conditions noted are these: HeLa EGFP-705 splicing reporter, GFP fluorescence, 48 h; series mostly up to 46.1 µM. In outline:
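Secondary splice-site specificity test uses HeLa expressing CMV-driven EGFP interrupted by IVS2-705; cells were treated 2 days at 37C with 500 nM antisense PNA as positive control.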
Consider `COc1cc(OC)c(C(C)=O)c(O)c1C`, for which the Potency entry is “inactive”.
On to `COc1ccc(-c2coc3c(O)c(OC)ccc3c2=O)cc1`, for which the Potency entry is “inactive”.
On to `COc1cc(O)c(C)c(O)c1`, for which the Potency result is “inactive”.
`C=C1CCC(=O)C(C)CCC2C1CC2(C)C` (stereo not drawn): the Potency entry is “inactive”.
Consider `CCCCN1CCCCC1C(=O)Nc1c(C)cccc1C` (stereo not drawn), for which the Potency result is “inactive”.
The same measure for `CC1(C)C(O)C=C[C@@]2(C)C1CC(=O)O[C@@]1(C)C3=CC(=O)OC(c4ccoc4)[C@]3(C)CCC21` (stereo partly drawn): “inactive”; for `C=C1C(=O)OC2CC1C(OC(C)=O)CC(C)=CCCC(C)=CCC[C@@]2(C)O` (stereo partly drawn): “inactive”; for `CC1(C)CC2C1CCC1(C)OC1CCC2(C)O` (stereo not drawn): “inactive”.
Take `C#C[C@]1(O)CCC2C3CCC4=Cc5oncc5C[C@@]4(C)C3CC[C@@]21C` (stereo partly drawn): the Potency entry is “inactive”.
For `Cc1cc(O)c(C=O)c(O)c1C(=O)O`, the Potency result was “inactive”.
Regarding `COC(=O)CC1C(C)(C)C(OC(C)=O)[C@@]2(O)C=C3C4CC(=O)OC(c5ccoc5)[C@]4(C)CCC3[C@@]1(C)C2=O` (stereo partly drawn), the Potency entry is “inactive”.
Turning to `C=CC(C1=CC(=O)C=CC1=O)c1ccccc1` (stereo not drawn), the Potency result is “inactive”.
For `CC(=O)C1CCC2C3CC(C)C4=CC(=O)CC[C@@]4(C)C3C(O)C[C@@]12C` (stereo partly drawn), the Potency entry was “inactive”.
The same measure for `CO[C@]12CC(COC(=O)c3cncc(Br)c3)CN(C)[C@@H]1Cc1cn(C)c3cccc2c13` (stereo partly drawn): “inactive”; for `CCOC(=O)C(Cc1ccc(O)cc1)NC(C)=O` (stereo not drawn): “inactive”.
Regarding `COc1ccc(-c2coc3cc(O)ccc3c2=O)c(OC)c1`, the Potency result was “inactive”.
As for `COC(=O)CC1C(C)(C)C(OC(C)=O)C2CC3=C4CC(=O)OC(c5ccoc5)[C@]4(C)CCC3[C@@]1(C)C2=O` (stereo partly drawn), the Potency result is “inactive”.
For `COc1cc(O)cc(OC)c1OC`, the Potency entry is “inactive”.
